Assay results: PubChem BioAssay AID1159580 (chemical genetic matrix, 2015)
Out of some 5,500 compounds screened, about 2,000 (36%) were called active. Inconclusive results (about 18%) are left out. Cut-off read from the data, not from the text of the source: active = normalized growth mostly below about 0.91 (no sharp cut-off); inconclusive = no clear call, values can overlap the other calls; inactive = mostly above about 0.92. This is one part of the list.

Assay: chemical genetic growth profiling, strain panel (AID 1159580);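 note: tested at 20 µM; growth read once vehicle control cultures reached saturation at 30 °C; 1 = growth at the plate median or of vehicle wells; lower values mean less growth of the strain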
Details: S. cerevisiae deletion strains, growth OD

Measured: normalized growth

CNC(=O)[C@H]1O[C@@H](n2cnc3c(N)ncnc32)C(O)[C@H]1O (some centres undefined)
inactive: locus YAL013W, strain DEP1, active compounds read low 0.987 | locus YAL040C, strain CLN3, active compounds read low 0.989 | locus YDR363W, strain ESC2, active compounds read low 1.07 | locus YER002W, strain NOP16, active compounds read low 0.973 | locus YGR078C, strain PAC10, active compounds read low 1 | locus YMR263W, strain SAP30, active compounds read low 0.985 | locus YNL128W, strain TEP1, active compounds read low 0.983 | locus YNL175C, strain NOP13, active compounds read low 0.984 | locus YNL197C, strain WHI3, active compounds read low 0.997 | locus YNL224C, strain SQS1, active compounds read low 0.996 | locus YNL322C, strain KRE1, active compounds read low 1.02 | locus YOR083W, strain WHI5 (second series), active compounds read low 1.02 | locus YPL241C, strain CIN2, active compounds read low 0.976

CSC1=NNC(c2nn(C)cc2Cl)S1 (centres undefined)
active: locus YAR019C, strain CDC15, active compounds read low 0.366 | locus YBL105C, strain PKC1, active compounds read low 0.509 | locus YBR135W, strain CKS1, active compounds read low 0.582 | locus YBR136W, strain MEC1, active compounds read low 0.565 | locus YBR160W, strain CDC28, active compounds read low 0.644 | locus YDL017W, strain CDC7, active compounds read low 0.586 | locus YDL028C, strain MPS1, active compounds read low 0.551 | locus YDL101C, strain DUN1, active compounds read low 0.206 | locus YDL108W, strain KIN28, active compounds read low 0.653 | locus YDL132W, strain cdc53, active compounds read low 0.472 | locus YDL214C, strain PRR2, active compounds read low 0.145 | locus YDR052C, strain DBF4, active compounds read low 0.874 | locus YDR054C, strain cdc34, active compounds read low 0.318 | locus YDR226W, strain ADK1, active compounds read low 0.511 | locus YDR477W, strain SNF1, active compounds read low 0.134 | locus YER123W, strain YCK3, active compounds read low 0.126 | locus YER133W, strain GLC7, active compounds read low 0.138 | locus YFL009W, strain cdc4, active compounds read low 0.282 | locus YFL029C, strain CAK1, active compounds read low 0.374 | locus YFR003C, strain YPI1, active compounds read low 0.594 | locus YFR019W, strain FAB1, active compounds read low 0.148 | locus YFR028C, strain CDC14, active compounds read low 0.444 | locus YGR040W, strain KSS1, active compounds read low 0.13 | locus YGR052W, strain FMP48, active compounds read low 0.131 | locus YGR092W, strain DBF2, active compounds read low 0.117 | locus YHR030C, strain SLT2, active compounds read low 0.178 | locus YHR079C, strain IRE1, active compounds read low 0.214 | locus YHR082C, strain KSP1, active compounds read low 0.236 | locus YHR205W, strain SCH9, active compounds read low 0.0971 | locus YIL147C, strain SLN1, active compounds read low 0.502 | locus YJL095W, strain BCK1, active compounds read low 0.134 | locus YJL128C, strain PBS2, active compounds read low 0.31 | locus YJL157C, strain FAR1, active compounds read low 0.159 | locus YJR016C, strain ILV3, active compounds read low 0.337 | locus YJR066W, strain TOR1 (second series), active compounds read low 0.171 | locus YJR066W, strain TOR1, active compounds read low 0.17 | locus YKL048C, strain ELM1, active compounds read low 0.158 | locus YKL067W, strain YNK1, active compounds read low 0.176 | locus YKL101W, strain HSL1, active compounds read low 0.142 | locus YKL193C, strain SDS22, active compounds read low 0.425 | locus YKL203C, strain TOR2, active compounds read low 0.136 | locus YLR113W, strain HOG1, active compounds read low 0.157 | locus YLR133W, strain CKI1, active compounds read low 0.137 | locus YLR403W, strain SFP1, active compounds read low 0.0487 | locus YML070W, strain DAK1, active compounds read low 0.147 | locus YMR001C, strain CDC5, active compounds read low 0.479 | locus YMR205C, strain PFK2 (second series), active compounds read low 0.143 | locus YMR277W, strain FCP1, active compounds read low 0.292 | locus YNL006W, strain LST8, active compounds read low 0.372 | locus YNL020C, strain ARK1, active compounds read low 0.126 | locus YNL161W, strain CBK1, active compounds read low 0.393 | locus YNL183C, strain NPR1, active compounds read low 0.112 | locus YNL207W, strain RIO2, active compounds read low 0.448 | locus YNL222W, strain SSU72, active compounds read low 0.455 | locus YNL307C, strain MCK1 (second series), active compounds read low 0.122 | locus YOL078W, strain AVO1, active compounds read low 0.415 | locus YOL136C, strain PFK27, active compounds read low 0.116 | locus YOR061W, strain CKA2, active compounds read low 0.118 | locus YOR119C, strain RIO1, active compounds read low 0.156 | locus YOR231W, strain MKK1, active compounds read low 0.222 | locus YOR329C, strain SCD5, active compounds read low 0.487 | locus YPL031C, strain PHO85, active compounds read low 0.128 | locus YPL153C, strain RAD53, active compounds read low 0.121 | locus YPL204W, strain HRR25, active compounds read low 0.16 | locus YPL209C, strain IPL1, active compounds read low 0.595 | locus YPL256C, strain CLN2, active compounds read low 0.177 | locus YPR025C, strain CCL1, active compounds read low 0.511 | locus YPR106W, strain ISR1, active compounds read low 0.395 | locus YPR111W, strain DBF20, active compounds read low 0.525 | strain NNK1, active compounds read low 0.199 | strain TSCII, active compounds read low 0.337
